# Source: article PMC12701074
# Columns and labels:
# Histone H2B type 1-L = Histone H2B type 1-L (UniProt Q99880); experiment: cross-linking mass spectrometry
# DNA topoisomerase 1 = DNA topoisomerase 1 (UniProt P11387); experiment: cross-link between two proteins; cross-linking mass spectrometry
# [1] = target: Large ribosomal subunit protein eL36 (UniProt Q9Y3U8); experiment: as above
# [2] = target: Probable ATP-dependent RNA helicase DDX5 (UniProt P17844); experiment: as above
# [3] = target: Small ribosomal subunit protein uS17 (UniProt P62280); experiment: as above
# Histone H2B type 1-B = Histone H2B type 1-B (UniProt P33778); experiment: as above
# Histone H4 = Histone H4 (UniProt P62805); experiment: as above
# [4] = target: Large ribosomal subunit protein eL24 (UniProt P83731); experiment: as above
# [5] = target: Large ribosomal subunit protein uL18 (UniProt P46777); experiment: as above
# [6] = target: Large ribosomal subunit protein uL2 (UniProt P62917); experiment: as above
# [7] = target: Small ribosomal subunit protein uS12 (UniProt P62266); experiment: as above
# [8] = target: Peptidyl-prolyl cis-trans isomerase A-like 4A (UniProt Q9Y536); experiment: as above
# Peptidyl-prolyl cis-trans isomerase A-like 4A, sequence (Q9Y536 whole entry): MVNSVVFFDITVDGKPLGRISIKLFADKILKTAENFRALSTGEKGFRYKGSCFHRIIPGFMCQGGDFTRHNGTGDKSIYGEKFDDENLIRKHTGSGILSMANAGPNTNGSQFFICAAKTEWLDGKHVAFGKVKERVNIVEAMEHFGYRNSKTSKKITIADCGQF
# [9] = target: Small ribosomal subunit protein eS6 (UniProt P62753); experiment: as above
# [10] = target: Small ribosomal subunit protein uS9 (UniProt P62249); experiment: as above
# DNA topoisomerase 1, sequence (P11387 whole entry): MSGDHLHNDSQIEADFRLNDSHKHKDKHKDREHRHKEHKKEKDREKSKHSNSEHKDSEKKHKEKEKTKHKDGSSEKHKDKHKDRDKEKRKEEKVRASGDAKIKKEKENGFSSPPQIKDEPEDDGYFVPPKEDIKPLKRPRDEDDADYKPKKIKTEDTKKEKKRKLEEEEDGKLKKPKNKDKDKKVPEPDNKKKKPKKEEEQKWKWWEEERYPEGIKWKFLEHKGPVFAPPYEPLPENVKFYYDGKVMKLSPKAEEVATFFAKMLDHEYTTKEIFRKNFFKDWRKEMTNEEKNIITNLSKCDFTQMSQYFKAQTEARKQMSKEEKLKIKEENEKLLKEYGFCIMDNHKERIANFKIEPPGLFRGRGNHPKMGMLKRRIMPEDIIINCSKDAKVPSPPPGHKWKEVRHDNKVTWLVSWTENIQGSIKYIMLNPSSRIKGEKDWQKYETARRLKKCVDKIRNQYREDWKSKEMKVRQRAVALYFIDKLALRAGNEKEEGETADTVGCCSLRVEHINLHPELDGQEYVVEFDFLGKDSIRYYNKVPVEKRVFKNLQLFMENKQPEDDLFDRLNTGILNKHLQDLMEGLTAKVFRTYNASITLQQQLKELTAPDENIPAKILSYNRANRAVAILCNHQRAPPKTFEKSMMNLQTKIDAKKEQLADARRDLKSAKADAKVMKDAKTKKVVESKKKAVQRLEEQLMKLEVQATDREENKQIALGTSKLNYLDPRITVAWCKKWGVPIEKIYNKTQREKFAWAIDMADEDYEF
# Probable ATP-dependent RNA helicase DDX5, sequence (P17844 whole entry): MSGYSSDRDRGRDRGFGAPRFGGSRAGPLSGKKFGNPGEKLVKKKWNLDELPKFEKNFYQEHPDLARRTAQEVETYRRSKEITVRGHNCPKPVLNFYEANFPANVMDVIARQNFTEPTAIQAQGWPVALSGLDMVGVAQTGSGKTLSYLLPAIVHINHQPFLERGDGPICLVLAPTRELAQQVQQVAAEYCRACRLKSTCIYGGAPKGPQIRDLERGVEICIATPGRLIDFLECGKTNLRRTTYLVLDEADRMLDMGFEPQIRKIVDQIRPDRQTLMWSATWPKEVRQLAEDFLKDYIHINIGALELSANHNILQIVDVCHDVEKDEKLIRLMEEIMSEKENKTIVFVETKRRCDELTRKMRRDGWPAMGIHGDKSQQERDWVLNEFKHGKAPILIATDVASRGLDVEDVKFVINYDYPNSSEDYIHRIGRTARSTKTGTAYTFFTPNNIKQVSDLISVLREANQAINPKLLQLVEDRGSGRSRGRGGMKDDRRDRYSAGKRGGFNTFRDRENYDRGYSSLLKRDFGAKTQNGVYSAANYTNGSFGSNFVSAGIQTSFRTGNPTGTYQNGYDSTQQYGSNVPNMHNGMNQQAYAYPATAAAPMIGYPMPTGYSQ
substance,measurement,setting,value
"Actin, cytoplasmic 1, P60709",listed as a hit,Histone H2B type 1-L,yes
"Histone H1.4, P10412",listed as a hit,DNA topoisomerase 1,yes
same,listed as a hit,[1],yes
same,listed as a hit,[2],yes
same,listed as a hit,[3],yes
"Large ribosomal subunit protein eL33, P18077",listed as a hit,Histone H2B type 1-B,yes
"Large ribosomal subunit protein uL22, P18621",listed as a hit,Histone H2B type 1-B,yes
"Small ribosomal subunit protein eS1, P61247",listed as a hit,Histone H4,yes
"Small ribosomal subunit protein uS5, P15880",listed as a hit,Histone H4,yes
"Histone H4, P62805",listed as a hit,[4],yes
"Histone H2B type 1-B, P33778",listed as a hit,[5],yes
same,listed as a hit,[6],yes
same,listed as a hit,[7],yes
"Histone H2B type 1-C/E/F/G/I, P62807",listed as a hit,[8],yes
"Large ribosomal subunit protein uL4, P36578",listed as a hit,[9],yes
"Large ribosomal subunit protein eL27, P61353",listed as a hit,[10],yes
